Experimental data from PubChem BioAssay (NCATS).
Inconclusive results are not listed. Entries that show only a call come without a potency. The source made the active and inactive calls. Calls come from the whole dose curve; as a rule, active = well fitted cell-killing curve with a large enough effect; inconclusive = small, poorly fitted or top-dose-only effect, or effect the other way; inactive = flat fitted curve, though single readings scatter.

Tested on: SKOV3
Experiment: Primary qHTS to identify gynecologic anti-cancer compounds using libraries of approved drugs and bioactive compounds (AID 1345084); note: nearly all actives have a fitted effect of over 55% in size
Settings: Gynecologic cancer cell panel viability, ATPlite luminescence, 48 h; series mostly up to 57.5 µM
Procedure, shortened: (§1)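 48 h compound exposure at 37 C, 5% CO2; five-point qHTS. ATPlite luminescence readout of cell ATP.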

Row | SMILES | Potency
1 | CCC1(CC)C(=O)NC(=O)NC1=O | inactive
2 | CC(C)(C)OC(=O)c1ncn2c1[C@@H]1CCCN1C(=O)c1c(Br)cccc1-2 | inactive
3 | CCOC(=O)C(c1c(O)c2ccccc2oc1=O)c1c(O)c2ccccc2oc1=O | inactive
4 | CNC(C)Cc1ccccc1OC (configuration not stated) | inactive
5 | ClCc1cccc(Cl)c1 | inactive
6 | CC(CC(C(N)=O)(c1ccccc1)c1ccccc1)N(C)C (configuration not stated) | inactive
7 | O=C(CBr)Nc1ccc(Cl)cc1C(=O)c1ccccc1F | inactive
8 | COP(=O)(OC)C(O)C(Cl)(Cl)Cl (configuration not stated) | inactive
9 | C[C@H]1CNCCc2ccc(Cl)cc21 | inactive
10 | COc1cc(N)c(Cl)cc1C(=O)NC1CN2CCC1CC2 (configuration not stated) | inactive
11 | COC(=O)C1=CCCN(C)C1 | inactive
12 | C[C@@H]1CN(C2CCC(C#N)(c3ccc(F)cc3)CC2)CC[C@]1(C(=O)O)c1ccccc1 (some centres not stated) | inactive
13 | CCOC(=O)NC(O)C(Cl)(Cl)Cl (configuration not stated) | inactive
14 | OC(O)C(Cl)(Cl)Cl | inactive
15 | ClCCCN1CCN(c2cccc(Cl)c2)CC1 | inactive
16 | C#C[C@]1(O)C=C[C@H]2[C@@H]3CCC4=CC(=O)CC[C@@H]4[C@H]3CC[C@@]21CC | inactive
17 | O=c1[nH]c2cc(Cl)ccc2n1C1CCNCC1 | inactive
18 | O=C(O)Cc1ccccc1 | inactive
19 | CC(C)(O)C(Cl)(Cl)Cl | inactive

Row | SMILES | Potency
20 | C[N+]1(CCC(C(N)=O)(c2ccccc2)c2ccccc2)CCCCC1 | inactive
21 | CCc1ccc(C2CCNCC2)cc1 | inactive
22 | C[C@]12CC[C@H]3[C@@H](CCC4=CC(=O)CC[C@@H]43)[C@@H]1CC[C@@H]2O | inactive
23 | Cc1ccc(N=CN(C)C=Nc2ccc(C)cc2C)c(C)c1 | inactive
24 | COP(=O)(OC)OC=C(Cl)Cl | inactive
25 | CCN1CCCC1CNC(=O)C(O)(c1ccccc1)c1ccccc1 (configuration not stated) | inactive
26 | CN(C)C(=O)Oc1cc(OC(=O)N(C)C)cc(C(O)CNC(C)(C)C)c1 (configuration not stated) | inactive
27 | O=C1CN2CCOC2(c2ccccc2Cl)c2cc(Cl)ccc2N1 (configuration not stated) | inactive
28 | COP(=S)(OC)Oc1ccc(Sc2ccc(OP(=S)(OC)OC)cc2)cc1 | inactive
29 | O=C(O)c1nn(Cc2ccc(Cl)cc2Cl)c2ccccc12 | inactive
30 | COCC(=O)N(c1c(C)cccc1C)C(C)C(=O)OC (configuration not stated) | inactive
31 | NC(=O)OCCCc1ccccc1 | inactive
32 | CCN(CC)CCOC(=O)C(C)(c1ccccc1)c1ccccc1 | inactive
33 | CCOP(=S)(OCC)O/N=C(\C#N)c1ccccc1 | inactive
34 | O=C(CCCCl)c1ccc(F)cc1 | inactive
35 | C[N+]1(C)[C@@H]2CC[C@H]1CC(OC(=O)C(CO)c1ccccc1)C2 (some centres not stated) | inactive
36 | CC1=C2[C@H]3OC(=O)[C@@H](C)[C@@H]3CC[C@@]2(C)C=CC1=O | inactive
37 | Sc1ccccc1Cl | inactive

Tested on: Tov-21-G
Experiment: as above
Settings: Gynecologic cancer cell panel viability, ATPlite luminescence, 48 h; series mostly up to 57.5 µM
Procedure, shortened: as §1

Row | SMILES | Potency
38 | C1CN2CCC1CC2 | inactive
39 | CCC1(CC)C(=O)NC(=O)NC1=O | inactive
40 | CC(C)(C)OC(=O)c1ncn2c1[C@@H]1CCCN1C(=O)c1c(Br)cccc1-2 | inactive
41 | CN1C(=O)CN=C(c2ccccc2)c2cc([N+](=O)[O-])ccc21 | inactive
42 | CCOC(=O)C(c1c(O)c2ccccc2oc1=O)c1c(O)c2ccccc2oc1=O | inactive
43 | CNC(C)Cc1ccccc1OC (configuration not stated) | inactive
44 | ClCc1cccc(Cl)c1 | inactive
45 | CC(CC(C(N)=O)(c1ccccc1)c1ccccc1)N(C)C (configuration not stated) | inactive
46 | CC1Sc2c(C(=O)O)c(=O)c3cc(F)c(N4CCNCC4)cc3n21 (configuration not stated) | inactive
47 | O=C(CBr)Nc1ccc(Cl)cc1C(=O)c1ccccc1F | inactive
48 | COP(=O)(OC)C(O)C(Cl)(Cl)Cl (configuration not stated) | inactive
49 | C[C@H]1CNCCc2ccc(Cl)cc21 | inactive
50 | COc1cc(N)c(Cl)cc1C(=O)NC1CN2CCC1CC2 (configuration not stated) | inactive
51 | COC(=O)C1=CCCN(C)C1 | inactive
52 | C[C@@H]1CN(C2CCC(C#N)(c3ccc(F)cc3)CC2)CC[C@]1(C(=O)O)c1ccccc1 (some centres not stated) | inactive
53 | CCOC(=O)NC(O)C(Cl)(Cl)Cl (configuration not stated) | inactive
54 | OC(O)C(Cl)(Cl)Cl | inactive
55 | ClCCCN1CCN(c2cccc(Cl)c2)CC1 | inactive
56 | C#C[C@]1(O)C=C[C@H]2[C@@H]3CCC4=CC(=O)CC[C@@H]4[C@H]3CC[C@@]21CC | inactive
57 | O=c1[nH]c2cc(Cl)ccc2n1C1CCNCC1 | inactive

Row | SMILES | Potency
58 | O=C(O)Cc1ccccc1 | inactive
59 | CC(C)(O)C(Cl)(Cl)Cl | inactive
60 | C[N+]1(CCC(C(N)=O)(c2ccccc2)c2ccccc2)CCCCC1 | inactive
61 | CCc1ccc(C2CCNCC2)cc1 | inactive
62 | C[C@]12CC[C@H]3[C@@H](CCC4=CC(=O)CC[C@@H]43)[C@@H]1CC[C@@H]2O | inactive
63 | Cc1ccc(N=CN(C)C=Nc2ccc(C)cc2C)c(C)c1 | inactive
64 | COP(=O)(OC)OC=C(Cl)Cl | inactive
65 | CCN1CCCC1CNC(=O)C(O)(c1ccccc1)c1ccccc1 (configuration not stated) | inactive
66 | CN(C)C(=O)Oc1cc(OC(=O)N(C)C)cc(C(O)CNC(C)(C)C)c1 (configuration not stated) | inactive
67 | O=C1CN2CCOC2(c2ccccc2Cl)c2cc(Cl)ccc2N1 (configuration not stated) | inactive
68 | COP(=S)(OC)Oc1ccc(Sc2ccc(OP(=S)(OC)OC)cc2)cc1 | inactive
69 | O=C(O)c1nn(Cc2ccc(Cl)cc2Cl)c2ccccc12 | inactive
70 | COCC(=O)N(c1c(C)cccc1C)C(C)C(=O)OC (configuration not stated) | inactive
71 | NC(=O)OCCCc1ccccc1 | inactive
72 | CCN(CC)CCOC(=O)C(C)(c1ccccc1)c1ccccc1 | inactive
73 | CCOP(=S)(OCC)O/N=C(\C#N)c1ccccc1 | inactive
74 | O=C(CCCCl)c1ccc(F)cc1 | inactive
75 | C[N+]1(C)[C@@H]2CC[C@H]1CC(OC(=O)C(CO)c1ccccc1)C2 (some centres not stated) | inactive
76 | CC1=C2[C@H]3OC(=O)[C@@H](C)[C@@H]3CC[C@@]2(C)C=CC1=O | inactive
77 | Sc1ccccc1Cl | inactive
